The panel holds about 79,000 compounds, 15% with a hit somewhere; the sample as a whole holds those more often. Values without a mark were called inactive. The source made the active and inactive calls. Cut-off read from the data, not from the text of the source: active = growth inhibition above about 70%; inactive = the rest.
Experiments:
[1] = NCI Yeast Anticancer Drug Screen. Data for the rad50 strain (AID 155);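 note: 0% = growth of vehicle-only cultures of the same strain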; details: S. cerevisiae rad50 strain growth inhibition, stronger effect = higher value
Summary of the method: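 DNA repair mutant yeast, compound exposure, growth read-out; inhibition is taken relative to vehicle.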

[2] = NCI Yeast Anticancer Drug Screen. Data for the mec2-1 strain (AID 157); details: S. cerevisiae mec2-1 strain, stronger effect = higher value
Summary of the method: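 Cells of the genetically defined mec2-1 yeast strain are incubated with test compound. Inhibition of growth is calculated against vehicle-treated controls.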

[3] = NCI Yeast Anticancer Drug Screen. Data for the sgs1 mgt1 strain (AID 161);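 note: 0% = growth of cultures given vehicle only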; details: S. cerevisiae sgs1 mgt1 strain, stronger effect = higher value
Summary of the method: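 Mutant yeast exposed to compound; growth scored against vehicle-only wells.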

[4] = NCI Yeast Anticancer Drug Screen. Data for the cln2 rad14 strain (AID 165);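 note: 0% = growth equal to vehicle treated cultures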; details: S. cerevisiae cln2 rad14 strain, stronger effect = higher value
Summary of the method: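 The screen exposed genetically defined yeast (cln2 rad14) to test compounds and scored growth inhibition relative to vehicle-treated controls.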

[5] = NCI Yeast Anticancer Drug Screen. Data for the bub3 strain (AID 167); details: S. cerevisiae bub3 mutant strain, stronger effect = higher value
Summary of the method: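 In this screen, a yeast mutant lacking normal mitotic checkpoint function is challenged with compound. Relative growth versus vehicle gives the inhibition value.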

[6] = NCI Yeast Anticancer Drug Screen. Data for the mlh1 rad18 strain (AID 175); details: S. cerevisiae mlh1 rad18 strain growth inhibition, stronger effect = higher value
Summary of the method: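 Compound-treated yeast growth, normalised to vehicle controls. Strain bears defined DNA repair mutations.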

[7] = at 5.0 µM (retest, dose inferred, filed as 0.5)
[8] = at 50.0 µM (retest, dose inferred, filed as 5.0)

For `CC1=C(C)CC2C(=O)C(C(O)CC(C)C)=CC(=O)C2C1` (configuration not stated), the growth inhibition [1, 7] was -4%, the growth inhibition [1, 8] was 91% (active) and the growth inhibition ([1]; at 50.0 µM) was 97.8% (active). The growth inhibition [2, 7] was -5%, the growth inhibition [2, 8] was 91% (active) and the growth inhibition ([2]; at 50.0 µM) was 98.5% (active). For the same compound, the growth inhibition [3, 7] was -5%, the growth inhibition [3, 8] was 98% (active) and the growth inhibition ([3]; at 50.0 µM) was 98.8% (active). For the same compound, the growth inhibition [4, 7] was -13%, the growth inhibition [4, 8] was 86% (active) and the growth inhibition ([4]; at 50.0 µM) was 95.5% (active). The growth inhibition [5, 7] was -10%, the growth inhibition [5, 8] was 97% (active) and the growth inhibition ([5]; at 50.0 µM) was 98.2% (active). For the same compound, the growth inhibition [6, 7] was -9%, the growth inhibition [6, 8] was 97% (active) and the growth inhibition ([6]; at 50.0 µM) was 98.9% (active).

With `CC1=NOC(=O)/C1=C/C=C/c1ccccc1` the growth inhibition [1, 7] was -7%, the growth inhibition [1, 8] was 47% and the growth inhibition ([1]; at 50.0 µM) was 87.1% (active). For the same compound, the growth inhibition [2, 7] was 3%, the growth inhibition [2, 8] was 79% (active) and the growth inhibition ([2]; at 50.0 µM) was 86.3% (active). The growth inhibition [3, 7] was 9%, the growth inhibition [3, 8] was 89% (active) and the growth inhibition ([3]; at 50.0 µM) was 90.3% (active). The growth inhibition [4, 7] was 22%, the growth inhibition [4, 8] was 28% and the growth inhibition ([4]; at 50.0 µM) was 40.1%. The growth inhibition [5, 7] was -23%, the growth inhibition [5, 8] was 66% and the growth inhibition ([5]; at 50.0 µM) was 60.8%. The growth inhibition [6, 7] was 2%, the growth inhibition [6, 8] was 80% (active) and the growth inhibition ([6]; at 50.0 µM) was 79.2% (active).

With `C/C=C(/CCC1NCCC2c3ccccc3NC12)[Si](C)(C)C` (configuration not stated) the growth inhibition [1, 7] was 1%, the growth inhibition [1, 8] was 8% and the growth inhibition ([1]; at 50.0 µM) was 10.2%. The growth inhibition [2, 7] was -5%, the growth inhibition [2, 8] was 8% and the growth inhibition ([2]; at 50.0 µM) was 7.15%. For the same compound, the growth inhibition [3, 7] was -2%, the growth inhibition [3, 8] was 37% and the growth inhibition ([3]; at 50.0 µM) was 59.6%. The growth inhibition [4, 7] was -5%, the growth inhibition [4, 8] was 0% and the growth inhibition ([4]; at 50.0 µM) was 0.15%. It also gave a growth inhibition [5, 7] of -3%, a growth inhibition [5, 8] of 15% and a growth inhibition ([5]; at 50.0 µM) of 5.6%. It also gave a growth inhibition [6, 7] of -4%, a growth inhibition [6, 8] of 37% and a growth inhibition ([6]; at 50.0 µM) of 44.5%.

For `CC(=O)CCCOC(C)=O`, the growth inhibition [1, 7] was 63%, the growth inhibition [1, 8] was 78% (active) and the growth inhibition ([1]; at 50.0 µM) was 14.7%. The growth inhibition [2, 7] was 22%, the growth inhibition [2, 8] was 40% and the growth inhibition ([2]; at 50.0 µM) was -5.8%. The growth inhibition [3, 7] was 77% (active), the growth inhibition [3, 8] was 78% (active) and the growth inhibition ([3]; at 50.0 µM) was 7.85%. For the same compound, the growth inhibition [4, 7] was 10%, the growth inhibition [4, 8] was 22% and the growth inhibition ([4]; at 50.0 µM) was 24.6%. The growth inhibition [5, 7] was 62%, the growth inhibition [5, 8] was 86% (active) and the growth inhibition ([5]; at 50.0 µM) was -0.55%. The growth inhibition [6, 7] was 45%, the growth inhibition [6, 8] was 75% (active) and the growth inhibition ([6]; at 50.0 µM) was 31.6%.

Work on `CC(O)C1CCCC[N+]1(C)C` (configuration not stated) yielded a growth inhibition [1, 7] of 1%, a growth inhibition [1, 8] of -3% and a growth inhibition ([1]; at 50.0 µM) of 0.05%. For the same compound, the growth inhibition [2, 7] was 5%, the growth inhibition [2, 8] was 8% and the growth inhibition ([2]; at 50.0 µM) was -6.9%. The growth inhibition [3, 7] was -1%, the growth inhibition [3, 8] was -36% and the growth inhibition ([3]; at 50.0 µM) was 51.5%. For the same compound, the growth inhibition [4, 7] was -5%, the growth inhibition [4, 8] was -6% and the growth inhibition ([4]; at 50.0 µM) was -7.6%. It also gave a growth inhibition [5, 7] of -11%, a growth inhibition [5, 8] of -8% and a growth inhibition ([5]; at 50.0 µM) of 9.45%. It also gave a growth inhibition [6, 7] of -17%, a growth inhibition [6, 8] of -3% and a growth inhibition ([6]; at 50.0 µM) of -18.6%.

In the case of `Cc1cc(C)c(S(=O)(=O)n2ccnc2)c(C)c1`, the growth inhibition [1, 7] was -15%, the growth inhibition [1, 8] was -45% and the growth inhibition ([1]; at 50.0 µM) was -13.9%. For the same compound, the growth inhibition [2, 7] was 0%, the growth inhibition [2, 8] was -11% and the growth inhibition ([2]; at 50.0 µM) was -29.6%. For the same compound, the growth inhibition [3, 7] was -17%, the growth inhibition [3, 8] was -4% and the growth inhibition ([3]; at 50.0 µM) was -6.05%. It also gave a growth inhibition [4, 7] of -3%, a growth inhibition [4, 8] of 8% and a growth inhibition ([4]; at 50.0 µM) of 6.55%. It also gave a growth inhibition [5, 7] of -8%, a growth inhibition [5, 8] of -26% and a growth inhibition ([5]; at 50.0 µM) of 10.3%. For the same compound, the growth inhibition [6, 7] was -36%, the growth inhibition [6, 8] was -77% and the growth inhibition ([6]; at 50.0 µM) was -0.9%.

For `O=C(O)c1cc2ccc3cccc4ccc(c1)c2c34`, the growth inhibition [1, 7] was 4%, the growth inhibition [1, 8] was 93% (active) and the growth inhibition ([1]; at 50.0 µM) was 80.3% (active). For the same compound, the growth inhibition [2, 7] was 1%, the growth inhibition [2, 8] was 89% (active) and the growth inhibition ([2]; at 50.0 µM) was 70.7% (active). For the same compound, the growth inhibition [3, 7] was 3%, the growth inhibition [3, 8] was 94% (active) and the growth inhibition ([3]; at 50.0 µM) was 87.3% (active). The growth inhibition [4, 7] was -4%, the growth inhibition [4, 8] was 92% (active) and the growth inhibition ([4]; at 50.0 µM) was 77.8% (active). The growth inhibition [5, 7] was -3%, the growth inhibition [5, 8] was 90% (active) and the growth inhibition ([5]; at 50.0 µM) was 88.4% (active). The growth inhibition [6, 7] was 9%, the growth inhibition [6, 8] was 94% (active) and the growth inhibition ([6]; at 50.0 µM) was 86% (active).

`O=S(=O)(Nc1ccccn1)c1ccc(NCc2c3ccccc3nc3cc(Cl)ccc23)cc1` gave a growth inhibition [1, 7] of 0%, a growth inhibition [1, 8] of 65% and a growth inhibition ([1]; at 50.0 µM) of 65.9%. It also gave a growth inhibition [2, 7] of 4%, a growth inhibition [2, 8] of 37% and a growth inhibition ([2]; at 50.0 µM) of 55.2%. It also gave a growth inhibition [3, 7] of -2%, a growth inhibition [3, 8] of 66% and a growth inhibition ([3]; at 50.0 µM) of 54.5%. It also gave a growth inhibition [4, 7] of 6%, a growth inhibition [4, 8] of 36% and a growth inhibition ([4]; at 50.0 µM) of 31.9%. The growth inhibition [5, 7] was 8%, the growth inhibition [5, 8] was 76% (active) and the growth inhibition ([5]; at 50.0 µM) was 34.8%. The growth inhibition [6, 7] was 3%, the growth inhibition [6, 8] was 52% and the growth inhibition ([6]; at 50.0 µM) was 71.8% (active).

In the case of `CCCCCN=C(C)C(C)=NCCCCC`, the growth inhibition [1, 7] was -15%, the growth inhibition [1, 8] was 70% (active) and the growth inhibition ([1]; at 50.0 µM) was 93.3% (active). The growth inhibition [2, 7] was 3%, the growth inhibition [2, 8] was 92% (active) and the growth inhibition ([2]; at 50.0 µM) was 74.3% (active). The growth inhibition [3, 7] was 9%, the growth inhibition [3, 8] was 50% and the growth inhibition ([3]; at 50.0 µM) was 31.4%. For the same compound, the growth inhibition [4, 7] was -50%, the growth inhibition [4, 8] was 63% and the growth inhibition ([4]; at 50.0 µM) was 83.7% (active). For the same compound, the growth inhibition [5, 7] was -12%, the growth inhibition [5, 8] was 86% (active) and the growth inhibition ([5]; at 50.0 µM) was 96.8% (active). For the same compound, the growth inhibition [6, 7] was -9%, the growth inhibition [6, 8] was 94% (active) and the growth inhibition ([6]; at 50.0 µM) was 95% (active).

From PubChem BioAssay (NCI)
